According to ChEMBL document CHEMBL3988442, “University of Dundee, Small-Polar-MMV Screening Library” (2021):
Among all 48,000 compounds or so, about 13,000 (27%) showed an effect of 50% or more. The list shows a part of the results.

The compounds below were run on Wolbachia pipientis (assay: Anti-Wolbachia Cell-Based Screen). Settings: 5 µM.
Assay type: functional
Parameters: scale not given: in the data most compounds retested in dose-response had high values

SMILES	Percent Effect
Cc1cc(CN2CCC3(CC2)COC(COCC2CC2)C3)no1.O=C(O)C(F)(F)F (stereo not drawn)	95.48%
COc1ccc(OCC2CCCN(c3nc(CO)cs3)C2)cc1 (stereo not drawn)	99.62%
Cc1cnn(CC2CCCN2C(=O)c2csc(-c3nnc[nH]3)n2)c1 (stereo not drawn)	136%
COCC(=O)N1CCN(C(=O)Cc2cccs2)[C@H]2CS(=O)(=O)C[C@H]21	102.4%
CCN(C)CC(=O)N1CCN(Cc2ccccc2)[C@@H]2CS(=O)(=O)C[C@@H]21	-19.14%
CC(C)c1nnc2sc(CC3CCS(=O)(=O)C3)nn12 (stereo not drawn)	8.57%
CN1CCC(c2nnc3ccc(C(=O)N4CCCCC4)cn23)C1.O=C(O)C(F)(F)F (stereo not drawn)	-6.443%
CC(C)C(O)CCNC(=O)Nc1cc(F)ccc1-n1cccn1 (stereo not drawn)	-1.867%
CC(NC1(CNC(=O)Cn2cccn2)CCOCC1)c1ccccc1 (stereo not drawn)	-4.179%
O=S(=O)(NCC1CCN(c2cnccn2)CC1)c1cccs1	107.7%
Cc1noc(C)c1CN(C)C(=O)c1n[nH]c(N)c1-c1ccccc1	103.1%
c1ccc2c(c1)OCCCC2NCc1nnc2n1CCCCC2 (stereo not drawn)	-26%
O=C(NS(=O)(=O)c1ccc2c(c1)CCC2)C1COCCO1 (stereo not drawn)	-6.627%
Cc1nc(C)n(CC2CCCN(c3ccnc(-c4ccccc4)n3)C2)n1 (stereo not drawn)	-14.72%
Cc1ncsc1CCn1ccnc1-c1cc2n(n1)CCCNC2	-9.491%
COCCN1CC(=O)c2sc(NCc3ccccc3)nc2C1	105.3%
O=C(NCCC(=O)N1CCCCCCC1)c1ccoc1	130.7%
O=C1COC[C@H]([C@H](O)c2ccc(NC(=O)c3ccco3)cc2)N1	-8.877%
Cc1ccccc1OCCC(=O)N1CCCC(n2cncn2)C1 (stereo not drawn)	-9.445%
CC(CN1CCOCC1)NCc1nncn1C1CCCCC1 (stereo not drawn)	-12.38%
O=C(O)C(F)(F)F.O=C(c1cnccn1)N1CCOC2(CCN(Cc3ccsc3)CC2)C1	-59.08%
O[C@H]1CC[C@@H](Cc2cc(-c3ccccc3)on2)O[C@@H]1CNCC1CC1	0.08363%
COc1cc(OC)cc(C2NC(=O)CN2Cc2ccc(Br)cc2)c1 (stereo not drawn)	85.78%
Cc1nc(C)c(C(=O)N2CCc3nnc(C4CCCCN4C)n3CC2)o1 (stereo not drawn)	112.5%

SMILES	Percent Effect
O=S(=O)(c1cccnc1)N1CCC(OCCCc2ccccc2)C1 (stereo not drawn)	-0.692%
Cc1cnn(CC2CN(Cc3cccc(C(N)=O)c3)CCO2)c1 (stereo not drawn)	99.45%
Cc1cc2c(=O)n3c(nc2s1)CCN(Cc1[nH]cnc1C)CC3.Cl	117%
CNC(=O)[C@H]1C[C@@H]2CN(S(=O)(=O)Cc3ccccc3)C[C@@H]2N1C.O=C(O)C(F)(F)F	-3.951%
O=C(CCc1cc2n(n1)CCCN(C(=O)[C@H]1CCCO1)C2)NC1CC1	170.3%
CN1CCC(N(Cc2ccco2)S(=O)(=O)c2ccc(Br)cc2Cl)CC1	36.62%
CC(=O)NCc1nnn2c1CN(c1ncc(C)cn1)CCC2	101.7%
COc1ncccc1CNCc1c(C(C)C)nn(C)c1Cl	-10.74%
CN1C[C@H](COCC2CC2)[C@H]2CCN(Cc3ccco3)CC[C@H]2C1=O	-20.01%
CN1Cc2ccccc2CC2(CCN(CCO)CC2)C1=O.O=C(O)C(F)(F)F	115.9%
COc1ccccc1C(O)CNC(=O)Nc1ncccc1C (stereo not drawn)	0.5949%
CC(C(=O)NC(C)(C)C)N1CCC(C(=O)Nc2cnccn2)CC1 (stereo not drawn)	-9.659%
CC(C)Cc1nnc(SCC(=O)O)n1-c1ccc(F)cc1F	1.309%
O=C(CC1=CCCCC1)Nc1ccc(CN2C(=O)CCC2=O)cc1	-15.48%
Fc1cccc(CN2CCC(c3n[nH]c4ncccc34)CC2)c1F	-6.364%
Cc1nc2cc(C(=O)N3CCCC(n4ccnc4)C3)ccc2n1C (stereo not drawn)	116.9%
O=C(O)c1ccc(N2CCC(Oc3cccc(F)c3)CC2)nc1	7.42%
FC(F)c1nnc2ccc(N3CCC4(CCOC4)C3)nn12 (stereo not drawn)	-11.38%
COc1cc2c(cc1OC)CN(C(=O)NCC1CCCO1)CC2 (stereo not drawn)	106.4%
CCn1cc(NC(=O)NCC(C)O)cn1 (stereo not drawn)	-13.78%
CCOC(=O)C(C)NC(=O)CCSc1ccc(F)cc1 (stereo not drawn)	5.779%
Cc1nc(C)n(CC2CCCN(c3ncnc4c3CCC4)C2)n1 (stereo not drawn)	-12.81%
CCNC(=O)[C@@H]1C[C@@H](N)CN1C(=O)CCc1ccc(C)c(C)c1	-3.444%
O=C(NCc1cccnc1)[C@@H]1CC[C@@H]2[C@@H](CCN2c2ncc(F)cn2)O1.O=C(O)C(F)(F)F.O=C(O)C(F)(F)F	-0.1893%

SMILES	Percent Effect
CCn1cnnc1CNC(=O)CCC(=O)c1ccc2c(c1)OCCO2	5.212%
COc1ccc(CN(Cc2cncn2C)CC2CCCO2)cc1.O=C(O)CC(O)(CC(=O)O)C(=O)O (stereo not drawn)	108.8%
CCc1nc(C2CCCN2Cc2nccn2Cc2ccccc2)no1 (stereo not drawn)	3.12%
CC1CCCCN1Cc1ccc(-c2ccccc2C(=O)O)cc1 (stereo not drawn)	-6.204%
CCCn1cc(C(=O)N2CCCC2(C)c2nc(C)cc(C)n2)cn1 (stereo not drawn)	137.7%
CC(C)COC(=O)N1CC(=O)N(Cc2ccc(Cl)cc2)CC(O)C1 (stereo not drawn)	87.43%
CN(Cc1ccco1)C(=O)CN1CCN(C)c2ccccc2C1	-2.251%
COCCN1CC(=O)c2sc(NC(C)C)nc2C1	130.5%
O=C(Cc1cccs1)N1Cc2nc(COCC3CC3)oc2C1	106.2%
O=C(O)c1cccnc1CN1CCCCC1CCc1cccc(O)c1 (stereo not drawn)	117.3%
O=c1nc(SCc2cccnc2)c2c(n1CCO)CCC2	-0.5534%
CCc1cnc(N2C[C@H]3CN(Cc4csc(C)n4)C(=O)[C@H]3C2)nc1.O=C(O)C(F)(F)F	-9.51%
Cc1occc1C(=O)N1CCc2c(CNc3ncccn3)cncc2C1.Cl	-10.41%
Cc1ccc(C(=O)N2C[C@@H]3C[C@@H](c4nnc(C5CC5)o4)O[C@@H]3C2)s1	-0.8808%
Cc1cc(C(F)(F)F)nc(CNC(=O)C2CCCCCN2C)n1 (stereo not drawn)	-5.462%
CC(C)c1cc(C(=O)N2CCN(c3ncc4c(n3)CCOC4)CC2)on1	106.5%
Cc1cc2c(=O)n3c(nc2s1)CCN(Cc1cnn(C)c1C)CC3.Cl	-7.845%
O=C(Cc1ccc(F)cc1)NCCNCC1CNc2ccnn2C1 (stereo not drawn)	-7.839%
Cc1ccc(NC(=O)N2CCOC(C(N)=O)C2)cc1C(F)(F)F (stereo not drawn)	103.5%
CC(C)n1c2ccccc2c2c1cc(C(=O)N(C)C)n2S(C)(=O)=O	91.91%
CC(=O)N1CCCC1c1cccc(NCc2ccccc2F)n1 (stereo not drawn)	111.2%
CC(=O)N1CCN(C(=O)C2SCCc3sccc32)CC1 (stereo not drawn)	-2.542%
CS(=O)(=O)N1CCC(OCCCc2ccccc2)C1 (stereo not drawn)	-9.606%
COc1cc2ccn(CCCO)c(=O)c2cc1F	-13.96%

SMILES	Percent Effect
O=C(c1ccncc1)N1CCc2onc(CN3CCCC3)c2C1	-9.45%
O=C(NCC(O)(c1cccs1)C1CC1)NC1CCCCC1 (stereo not drawn)	9.559%
Cc1cc(C(=O)N(C)Cc2ccn[nH]2)c(NC(=O)C(C)(C)C)s1	-4.418%
CC(C)Oc1ncnc2c1CCN(Cc1cccs1)CC2	10.07%
CN(C)c1cncc(-c2ccnc3c2ccn3C)n1	-34.59%
CCCc1cc(C(=O)NCCCC(=O)N2Cc3ccccc3C2)[nH]n1	-1.2%
O=C(CSc1ccc2c(c1)OCCO2)NS(=O)(=O)C1CCCCC1	-3.835%
Cc1ccsc1[C@@H]1CCN(C(=O)CCc2cc(O)no2)C[C@H]1O	2.962%
Cl.Cn1nc(C2CCCN(Cc3cccc(F)c3)C2)c2nccnc21 (stereo not drawn)	5.539%
CN(C)c1ncccc1C(=O)N1CCCN(c2cccnn2)CC1	-6.134%
CNC(=O)CN1CCC(CN(C)Cc2ccccc2N(C)C)CC1	105.8%
Cc1nc(C)n(C2CCCN(C(=O)Cc3cccnc3)C2)n1 (stereo not drawn)	-7.777%
CSCCN1CCC(NC(=O)OC(C)(C)C)CC1	-0.645%
CCCc1cc(C(=O)N2Cc3cnc(C(C)(C)C)nc3C2)ccn1	-16.23%
COc1nccnc1N1CCN(Cc2cccc(F)c2)C(=O)C1	-1.411%
COc1ccc2c(ccn2CC(=O)Nc2n[nH]c(CC(C)C)n2)c1	220.2%
CC(C)(C)C(=O)N1CCCC1c1ccc(C(=O)N2CCOCC2)s1 (stereo not drawn)	-16.89%
CCOc1cc(/C=C/c2ncc(C(=O)O)s2)cc(Cl)c1OC	3.266%
COCCn1ccc(NC(=O)Nc2ccccc2)n1	3.766%
Fc1ccc(CN2CCCn3nnc(COCC4CC4)c3C2)cc1.O=C(O)C(F)(F)F	-22.46%
Cc1cc(C(=O)NCCC2CCN(C)CC2)ccc1N(C)S(C)(=O)=O	-18.47%
